Common to all, as to assay: NCI-60 one-dose screen, 48 h (100 = growth as untreated, 0 = no growth, -100 = all killed)
Common to all, as to conditions: 10 µM unless noted

In assay [1] the test system is T-47D breast.
In assay [2] the test system is BT-549 breast.
Assay [3] relates to MDA-MB-435 melanoma.
Assay [4] concerns SW-620 colon.
For assay [5], the system named is MCF7 breast.
The subject of assay [6] is HCT-116 colon.
Assay [7] relates to HCC-2998 colon.
Assay [8] relates to KM12 colon.

Molecules are shown by their SMILES. Several values for one entry are separate records, joined by “and”; a condition that tells them apart may be missing. Equal values may be shown once. The panel holds about 83,000 compounds, 20% with a hit somewhere; the sample as a whole holds those more often.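 Single-dose data. Exposure time 48 hours. Values below 10 considered active.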 Activity calls are given as the source filed them.

Regarding `CCOC(=O)C1=C(C)N=C2SC=C(c3ccc(F)cc3)N2[C@H]1c1cn(-c2ccccc2)nc1-c1ccc(Cl)cc1`, the growth in assay [1] is 79.6% (inactive); in assay [2], 93.1% (inactive); in assay [3] it was 94.4% (inactive); in assay [4], 100% (inactive); in assay [5] it was 87.2% (inactive); in assay [6], 90% (inactive). The growth in assay [7] is 105% (inactive); in assay [8] it was 107% (inactive).

As for `COC1/C=C/OC2(C)Oc3c(C)c(O)c4c(O)c(c(C=NOC(c5ccccc5)c5ccccc5)c(O)c4c3C2=O)NC(=O)/C(C)=C/C=C/C(C)C(O)C(C)C(O)C(C)C(OC(C)=O)C1C` (centres undefined), the growth in assay [1] is -82.7% (active); in assay [2], 32.7% (inactive); in assay [3], 11.5% (inactive); in assay [4] it was 18.3% (inactive); in assay [5], 10.9% (inactive); in assay [6], 10.9% (inactive). Also, the growth in assay [7] was -38.8% (active); in assay [8], 5.8% (active).

With `CC[C@H](C)[C@H](NC(=O)[C@@H](N)CCC(N)=O)C(=O)N[C@@H](Cc1ccc(O)cc1)C(=O)N[C@@H](CCCCN)C(=O)N[C@@H](CCCCN)C(=O)N[C@@H](Cc1ccc(O)cc1)C(=O)N[C@@H](CCCNC(=N)N)C(=O)N[C@H](C(=O)N[C@@H](Cc1c[nH]c2ccccc12)C(=O)N[C@@H](Cc1ccc(O)cc1)C(=O)N[C@@H](CCCNC(=N)N)C(=O)N[C@@H](CCCCN)C(=O)N[C@@H](C)C(=O)N[C@@H](Cc1c[nH]c2ccccc12)C(=O)N[C@@H](CCCCN)C(=O)N[C@H](C(=O)N[C@@H](CC(C)C)C(=O)NCC(=O)N[C@@H](CCCCN)C(=O)N[C@H](C(N)=O)C(C)C)C(C)C)[C@@H](C)O`, the growth in assay [1] is -47% (active); in assay [2], 16.3% (inactive); in assay [3] it was 17.9% (inactive); in assay [4], 47.2% (inactive); in assay [5] it was -68.3% (active); in assay [6], 28.7% (inactive). The growth in assay [7] was 87.5% (inactive); in assay [8], -33% (active).

In the case of `Cc1nc2sc(C(=O)Nc3cccc(Cl)c3C)c(N)c2cc1C(O)c1ccccc1` (centres undefined), the growth in assay [1] is 44.5% (inactive); in assay [2], 40.9% (inactive); in assay [3] it was 4.87% (active); in assay [4], 24.1% (inactive); in assay [5] it was 16.2% (inactive); in assay [6], 8.63% (active). Moreover, the values for the growth in assay [7] and in assay [8] were 13.4% (inactive) and 10.5% (inactive), respectively.

As to `Cc1ccc(-c2nc([P+](c3ccccc3)(c3ccccc3)c3ccccc3)c(Nc3ccccc3)o2)cc1`, the growth in assay [1] is 8.18% (active); in assay [2], 2.14% (active); in assay [3] it was -32.9% (active); in assay [4] it was -29.9% (active); in assay [5], 0.233% (active); in assay [6], -22.2% (active). Besides, the growth in assay [7] is -51.5% (active); in assay [8], -35.1% (active).

`Cn1cc(-c2nc3c(F)cc4[nH]ncc4c3c3c2CCCC3)c(C(F)F)n1`: the growth in assay [1] was 50.8% (inactive); in assay [2], 31.1% (inactive); in assay [3], 27.1% (inactive); in assay [4], 56.3% (inactive); in assay [5] it was 46.5% (inactive); in assay [6], 39.7% (inactive). The growth is 90.6% (inactive) in assay [7] and 23.2% (inactive) in assay [8].

Turning to `COc1ccc(/C=N\Nc2nc(SCC(C)C)nc(-c3ccc(OC)cc3)c2C#N)cc1`, the growth in assay [1] was 16.2% (inactive); in assay [2], 110% (inactive); in assay [3] it was 68.5% (inactive); in assay [4], 51% (inactive); in assay [5], 59.3% (inactive); in assay [6], 2.29% (active). Moreover, the growth in assay [7] is 64.2% (inactive); in assay [8], 62.6% (inactive).

Consider `OCCN1CCN(CC/C=C2\c3ccccc3Sc3ccc(Cl)cc32)CC1`, for which the growth in assay [1] is 48.6% (inactive) and 57.4% (inactive); in assay [2], 67.5% (inactive); in assay [3] it was -70.8% (active) and -44.4% (active); in assay [4] it was -75.2% (active) and 0.592% (active); in assay [5], 17.3% (inactive) and 4.22% (active); in assay [6], -59.8% (active) and -45.1% (active). Also, the growth in assay [7] was -91.4% (active) and 12.7% (inactive); in assay [8], 2.71% (active) and 36.2% (inactive).

As for `COc1ccc(/C=N/NC(=O)CN2CCN(c3cc4c(cc3F)c(=O)c(C(=O)O)cn4C3CC3)CC2)cc1O`, the growth in assay [1] is 96.6% (inactive); in assay [2], 107% (inactive); in assay [3], 107% (inactive); in assay [4], 102% (inactive); in assay [5], 92.6% (inactive); in assay [6] it was 93.4% (inactive). The growth in assay [7] is 99.2% (inactive); in assay [8], 102% (inactive).

As for `C=CCN1C=CC(=O)[C@H](O[Si](C)(C)C(C)(C)C)[C@@H]1/C=C/c1ccccc1`, the growth in assay [1] was -80.7% [100 µM] (active); in assay [2], -62.4% [100 µM] (active); in assay [3], -48.2% [100 µM] (active); in assay [4], -58.9% [100 µM] (active); in assay [5], -75.1% [100 µM] (active); in assay [6], -77.5% [100 µM] (active). Further, the growth in assay [7] was -87.3% [100 µM] (active); in assay [8], -71.8% [100 µM] (active).

Turning to `COc1cc(/C=C/C(=O)c2ccc(NC(=O)CSc3nnc(-c4cc(-c5ccccc5)nc5ccccc45)n3-c3ccccc3)cc2)cc(OC)c1OC`, the growth is 73% (inactive) in assay [1]; 90.7% (inactive) in assay [2]; 92.2% (inactive) in assay [3]; 90.5% (inactive) in assay [4]; 74.3% (inactive) in assay [5]; 79% (inactive) in assay [6]. The growth in assay [7] was 88.3% (inactive); in assay [8], 63.5% (inactive).

As for `CN1CCN(CCCN2c3ccccc3Sc3ccc(Cl)cc32)CC1`, the growth in assay [1] is 63.5% (inactive); in assay [2], 85.8% (inactive) and 91.1% (inactive); in assay [3], 30.3% (inactive) and 42.4% (inactive); in assay [4], 83.2% (inactive) and 94% (inactive); in assay [5] it was 37.2% (inactive) and 63.8% (inactive); in assay [6], 57.5% (inactive) and 70.6% (inactive). Moreover, the growth was 66.8% (inactive) in assay [7]; 73.8% (inactive) and 98.2% (inactive) in assay [8].

Consider `CN(C)CCCn1c2c(c3ccc(N4CCNCC4)cc3c1=O)C(=O)c1ccccc1-2`, for which the growth in assay [1] was 44% (inactive); in assay [2], 54.2% (inactive); in assay [3], 20% (inactive); in assay [4] it was -21.6% (active); in assay [5] it was -28.2% (active); in assay [6], -89.1% (active). Moreover, the growth in assay [7] is -68.9% (active); in assay [8], -32.1% (active).

These data come from PubChem BioAssay (NCI).
